HT1080 IDH1KD tx = kills HT-1080 cells with IDH1 knockdown | HT-1080 IDH1 knockdown viability, ATP luminescence, 48 h | Potency, µM (doses to about 46.1 µM), most hits filed as cytotoxic | actives 2% (n = 360,000)
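% activity derives from luminescence (CellTiter-Glo), normalised to DMSO and no-cell wells. HT-1080-IDH1KD cells, 750/well, had 48 h compound exposure at 37 °C.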
HT1080NT lethal = kills 2HG-producing HT-1080-NT fibrosarcoma cells; HT-1080-NT fibrosarcoma viability, CellTiter-Glo ATP luminescence, 48 h; Potency, µM (doses to about 46.1 µM), most hits filed as cytotoxic; actives 1.6% (n = 360,000); AID 686970;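 also: NT is the 2HG producing partner of a matched IDH1 knockdown line; nearly all actives have a fitted effect of over 55% in size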
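Compounds were tested in concentration-response format on HT-1080-NT cells for 48 hours at 37 degrees C. Cell viability came from CellTiter-Glo luminescence; curves were classified by r2, response magnitude and activity.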
TDP1 cell CPT = growth inhibition of DT40 Tdp1-/-;hTDP1 cells with camptothecin (screen for TDP1 inhibitors); Potency, µM (titrated, usually from 46.2 µM), actives largely listed as inhibitors; chicken DT40 Tdp1-/-;hTDP1 cells + 20 nM CPT, ATP luminescence, 48 h; actives 12% (n = 420,000); also: nearly all actives have a fitted effect of over 55% in size
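Cell growth measured by CellTiter-Glo luminescence after a minimum 48 h, 37 C compound exposure with 20 nM CPT in Tdp1-knockout DT40 cells stably expressing hTDP1, seeded 400/well; qHTS titration format.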
DT40 TDP1 no CPT = qHTS for Inhibitors of human tyrosyl-DNA phosphodiesterase 1 (TDP1): qHTS in cells in absence of CPT; DT40 Tdp1-/- hTDP1 cells, no CPT, ATP luminescence, 48 h; Potency, µM (series often up to 46.2 µM), most hits filed as inhibitors; actives 15% (n = 420,000); AID 686978, 2013; also: nearly all actives have a fitted effect of over 55% in size
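Camptothecin absent (DMSO only). Human TDP1-complemented DT40 knockout cells, 400 cells/well, 37 °C for minimum 48 hr; ATP measured via CellTiter-Glo, 30 min dark incubation, luminescence.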
IL1B secr inh = inflammasome signaling inhibition, IL-1 beta readout. THP-1 LPS/ATP IL-1B secretion, AlphaLISA, 16 h; stronger effect = lower value. activity change, % at 57.5 µM. actives 4.7% (n = 360,000); in the data active = activity change below about -50%; inconclusive = mostly about -30% to -49%
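Secreted IL-1B measured by AlphaLISA bead assay after 16 h compound exposure of THP-1 cells; compounds (final up to 57.5 uM) added 1 h before LPS (250 ng/mL) and ATP (1.25 mM) stimulation; lower signal means less secretion.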
Of the large screens only hits and unclear results are named; the others gave an inactive call. Compounds with a hit are over-represented: about 19% of the library has one in this group of screens. Unless noted, calls follow the shape of the dose curve; as a rule, active = well fitted curve in the direction sought with a large enough effect; inconclusive = small, poorly fitted or top-dose-only effect, or another doubt; inactive = no such curve, though single readings can be large; an effect the other way counts as inactive or inconclusive.

O=C(COc1ccc(S(=O)(=O)NC2CCCCC2)cc1Cl)NCc1ccc2c(c1)OCO2	HT1080 IDH1KD tx inconclusive, TDP1 cell CPT inconclusive, DT40 TDP1 no CPT inconclusive
CCc1nc2ccc(C(=O)Nc3ccc(OC)c(OC)c3)cn2c1N(C)Cc1nccs1	TDP1 cell CPT 14.6µM, DT40 TDP1 no CPT inconclusive
COc1ccc2[nH]c(=O)c(CN(Cc3cccs3)S(=O)(=O)c3c(C)ccc4nsnc34)cc2c1	HT1080 IDH1KD tx inconclusive, TDP1 cell CPT 4.11µM, DT40 TDP1 no CPT 18.4µM, IL1B secr inh inconclusive
CC[C@]12c3[nH]c4cc(CCC(=O)N(C)C)ccc4c3CCN1C(=O)[C@@H](CC(=O)NCc1cccc(C(F)(F)F)c1)C[C@@H]2C(=O)N1CCN(C(=O)C2CC2)CC1	DT40 TDP1 no CPT inconclusive
CN(C)c1ccc(C2C=C(c3ccccc3)Nc3nnnn32)cc1 (stereo not given)	TDP1 cell CPT inconclusive, DT40 TDP1 no CPT 18µM (no result: HT1080 IDH1KD tx, HT1080NT lethal, IL1B secr inh)
CCCc1nc2ccc(Cl)cn2c1Cc1cccc(Cl)c1	HT1080 IDH1KD tx inconclusive, HT1080NT lethal inconclusive, TDP1 cell CPT 10.3µM, DT40 TDP1 no CPT 8.2µM
CC(C)(C)OC(=O)C[C@@H]1C/C=C\C[C@@H](CC(=O)N(CCO)Cc2ccccc2)C(=O)N[C@@H](c2ccccc2)COC1=O	TDP1 cell CPT inconclusive, DT40 TDP1 no CPT 23.1µM
Cc1cc(Nc2ccc(C(=O)O)c(O)c2)n2ncnc2n1	none (no result: HT1080 IDH1KD tx, HT1080NT lethal, IL1B secr inh)
Cc1ccc2cc(C#N)c(NCCCNC(=O)C3CCCO3)nc2c1 (stereo not given)	none
Cc1onc(-c2ccccc2)c1C(=O)Nc1sc2c(c1C(N)=O)CCC2	DT40 TDP1 no CPT inconclusive, IL1B secr inh -50
O=C(CN1CCN(S(=O)(=O)c2ccc(Br)cc2)CC1)Nc1ccc2c(c1)OCCO2	none
CC(C)(C)c1ccc(-n2ncc3c2CCCC3NC(=O)CCn2cncn2)cc1 (stereo not given)	TDP1 cell CPT inconclusive, DT40 TDP1 no CPT inconclusive
C(=C\c1ccccc1)/CN1CCN(C(c2nnnn2C2CCCCC2)C2CC2)CC1 (stereo not given)	HT1080 IDH1KD tx inconclusive, HT1080NT lethal inconclusive, TDP1 cell CPT inconclusive, DT40 TDP1 no CPT 16.4µM
Cc1ccc(NC(=O)C2C(c3ccccc3)C=CC(c3ccccc3)C2C(=O)O)cc1 (stereo not given)	TDP1 cell CPT 29µM, DT40 TDP1 no CPT 21µM
Fc1ccc(-n2c(Cc3ccccc3)nnc2SCc2nc(-c3cccs3)no2)cc1	HT1080NT lethal inconclusive, TDP1 cell CPT inconclusive, DT40 TDP1 no CPT inconclusive
O=C(c1ccc(N2CCCCS2(=O)=O)cc1)N1CCN(c2ccccc2F)CC1	TDP1 cell CPT inconclusive, DT40 TDP1 no CPT inconclusive
OC(COCc1ccc(Cl)cc1)CN1CCN(c2ccccn2)CC1 (stereo not given)	DT40 TDP1 no CPT inconclusive
CN(C)S(=O)(=O)c1cccc(NC(=O)c2ccc3nccnc3c2)c1	TDP1 cell CPT 13µM, DT40 TDP1 no CPT 23.1µM
O=C(Nc1ccc(NC(=O)c2cccs2)cc1)c1ccc2c(c1)OCCO2	none
Clc1ccc(CN2CCCCCC2)cc1	none
Clc1ccc(-c2nc3ccccc3nc2-c2ccccc2)cc1	TDP1 cell CPT inconclusive, DT40 TDP1 no CPT 21µM
O=C(NOCC1CC1)c1ccc(F)c(F)c1Nc1ccc(I)cc1Cl	TDP1 cell CPT inconclusive, DT40 TDP1 no CPT 15µM (no result: HT1080 IDH1KD tx, HT1080NT lethal, IL1B secr inh)

Screening data (PubChem)
